{"source": "PubChem BioAssay (Tox21)", "note": "Activity calls are given as the source filed them. A call without a number means that no potency is given here. The call rests on the fitted dose curve; in most records, active means well fitted curve in the direction sought with a large enough effect in the repeat runs; inconclusive means weak or mixed curves; inactive means flat fitted curve, though single readings scatter."}
{"assay": "qHTS assay to test for compound auto fluorescence at 590 nm (red) in HepG2 cells (AID 720674)", "conditions": "HepG2 autofluorescence, red 540/590 nm, 1 h; series mostly up to 91.3 µM", "how_it_was_run": "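Rose Bengal sodium served as the red fluorophore standard. HepG2 monolayers (overnight attachment, MEM with 10% FBS) were exposed to test compounds for 1 hr at 37 C and read at Ex 540/Em 590 nm.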"}
{"compound": "CSSc1ccoc1C", "outcome": "inactive"}
{"compound": "CCOC(=O)C(C)O", "note": "(stereo not drawn)", "outcome": "inactive"}
{"compound": "O=C(O)CCC(=O)c1ccc(-c2ccccc2)cc1", "fluorescence, relative to Rose Bengal": "0.795% [at 18.6 µM] (inactive)"}
{"compound": "CNc1c2c(nn1C)CCCC2", "outcome": "inactive"}
{"compound": "CCN(Cc1cccc(S(=O)(=O)O)c1)c1ccc(C(=C2C=CC(=[N+](CC)Cc3cccc(S(=O)(=O)O)c3)C=C2)c2ccccc2S(=O)(=O)[O-])cc1", "outcome": "inactive"}
{"compound": "Nc1ccn([C@H]2CS[C@@H](CO)O2)c(=O)n1", "outcome": "inactive"}
{"compound": "C=CC(=O)O", "outcome": "inactive"}
{"compound": "CN=C(N)NC(=O)Nc1c(C)cccc1C", "outcome": "inactive"}
{"compound": "Cc1ccc2nc(N)[nH]c(=O)c2c1Sc1ccncc1", "outcome": "inactive"}
{"compound": "CCCCCCCC(=O)OCCCCCC", "outcome": "inactive"}
{"compound": "C[C@@H]1[C@H](O)[C@@H](C)/C=C/C=C\\C=C\\C=C\\C=C\\C=C\\C=C\\[C@H](O[C@@H]2O[C@H](C)[C@@H](O)[C@H](N)[C@@H]2O)C[C@@H]2O[C@](O)(C[C@@H](O)C[C@@H](O)[C@H](O)CC[C@@H](O)C[C@@H](O)CC(=O)O[C@H]1C)C[C@H](O)[C@H]2C(=O)O", "note": "(stereo in doubt)", "outcome": "inactive"}
{"compound": "COc1ccc(-n2nc(C(F)F)cc2-c2ccc(S(C)=O)cc2)cc1", "note": "(stereo not drawn)", "outcome": "inactive"}
{"compound": "CCN(CC)CCOC(=O)C(c1ccccc1)c1ccccc1", "outcome": "inactive"}
{"compound": "O=c1[nH]c2cc(C(F)(F)F)c(N3CCOCC3)cc2n(CP(=O)(O)O)c1=O", "outcome": "inactive"}
{"assay": "qHTS assay to test for compound auto fluorescence at 535 nm (green) in HepG2 cells (AID 720675)", "conditions": "green autofluorescence 485/535 nm, 1 h; series mostly up to 91.3 µM"}
{"compound": "CCc1ccc(C)cc1", "outcome": "inactive"}
{"compound": "Cc1ccc(Cl)cc1N", "outcome": "inactive"}
{"compound": "Cc1ccc(NC(=O)N(C)C)cc1NC(=O)N(C)C", "outcome": "inactive"}
{"compound": "CC(C)(C)S", "outcome": "inactive"}
{"compound": "O=P(O)(O)Oc1ccccc1", "outcome": "inactive"}
{"compound": "COc1ccc(-c2cc(C(F)F)nn2-c2ccc(S(N)(=O)=O)cc2)cc1F", "outcome": "inactive"}
{"compound": "CCO[Si](C)(CCCOCC1CO1)OCC", "note": "(stereo not drawn)", "outcome": "inactive"}
{"compound": "CNS(=O)(=O)c1cc(C(=O)N2CCC(CCN3C4CCC3CC(n3c(C)nc5ccccc53)C4)(c3cccc(F)c3)CC2)c(Cl)cc1F", "note": "(stereo not drawn)", "outcome": "inactive"}
{"compound": "Cc1c[nH]c2ccccc12", "outcome": "inactive"}
{"compound": "O=C1OC[C@H](Cc2cccc(O)c2)[C@H]1Cc1cccc(O)c1", "outcome": "inactive"}
{"compound": "Nc1nc(-c2ccc([N+](=O)[O-])cc2)cs1", "outcome": "inactive"}
{"compound": "COC(OC)OC", "outcome": "inactive"}
{"compound": "CC(C)COC(=O)COc1cc(Cl)c(Cl)cc1Cl", "outcome": "inactive"}
{"compound": "Cc1ccc(N(CCO)CCO)cc1", "outcome": "inactive"}
{"compound": "Nc1nc2ccc(OC(F)(F)F)cc2s1", "outcome": "inactive"}
{"compound": "C[C@@H]1C[C@H]2[C@@H]3CCC4=CC(=O)C=C[C@]4(C)[C@@]3(F)[C@@H](O)C[C@]2(C)[C@@]1(O)C(=O)COP(=O)(O)O", "outcome": "inactive"}
{"compound": "COC(=O)c1sccc1S(N)(=O)=O", "outcome": "inactive"}
{"compound": "COC(=O)CC(C(C)=O)C(=O)OC", "note": "(stereo not drawn)", "outcome": "inactive"}
{"compound": "Cc1c(C2(c3cc(Br)c(O)c(Br)c3C)OS(=O)(=O)c3ccccc32)cc(Br)c(O)c1Br", "outcome": "inactive"}
{"compound": "SCCc1cnccn1", "outcome": "inactive"}
{"compound": "CN(C)CC/C=C1\\c2ccccc2Sc2ccc(Cl)cc21", "outcome": "inactive"}
{"compound": "CC(=O)OCC(C)C", "outcome": "inactive"}
{"compound": "O=[N+]([O-])C1(Br)COCOC1", "outcome": "inactive"}
{"compound": "CSSc1ccoc1C", "outcome": "inactive"}
{"compound": "CCOC(=O)C(C)O", "note": "(stereo not drawn)", "outcome": "inactive"}
{"compound": "O=C(O)CCC(=O)c1ccc(-c2ccccc2)cc1", "fluorescence, % of fluorescein control": "0.0165% [at 18.6 µM] (inactive)"}
{"compound": "CNc1c2c(nn1C)CCCC2", "outcome": "inactive"}
{"compound": "CCN(Cc1cccc(S(=O)(=O)O)c1)c1ccc(C(=C2C=CC(=[N+](CC)Cc3cccc(S(=O)(=O)O)c3)C=C2)c2ccccc2S(=O)(=O)[O-])cc1", "outcome": "inactive"}
{"compound": "Nc1ccn([C@H]2CS[C@@H](CO)O2)c(=O)n1", "outcome": "inactive"}
{"compound": "C=CC(=O)O", "outcome": "inactive"}
{"compound": "CN=C(N)NC(=O)Nc1c(C)cccc1C", "outcome": "inactive"}
{"compound": "Cc1ccc2nc(N)[nH]c(=O)c2c1Sc1ccncc1", "outcome": "inactive"}
{"compound": "CCCCCCCC(=O)OCCCCCC", "outcome": "inactive"}
{"compound": "C[C@@H]1[C@H](O)[C@@H](C)/C=C/C=C\\C=C\\C=C\\C=C\\C=C\\C=C\\[C@H](O[C@@H]2O[C@H](C)[C@@H](O)[C@H](N)[C@@H]2O)C[C@@H]2O[C@](O)(C[C@@H](O)C[C@@H](O)[C@H](O)CC[C@@H](O)C[C@@H](O)CC(=O)O[C@H]1C)C[C@H](O)[C@H]2C(=O)O", "note": "(stereo in doubt)", "outcome": "inactive"}
{"compound": "COc1ccc(-n2nc(C(F)F)cc2-c2ccc(S(C)=O)cc2)cc1", "note": "(stereo not drawn)", "outcome": "inactive"}
{"compound": "CCN(CC)CCOC(=O)C(c1ccccc1)c1ccccc1", "outcome": "inactive"}
{"compound": "O=c1[nH]c2cc(C(F)(F)F)c(N3CCOCC3)cc2n(CP(=O)(O)O)c1=O", "outcome": "inactive"}
{"assay": "qHTS assay to test for compound auto fluorescence at 460 nm (blue) in HEK293 cells (AID 720678)", "conditions": "blue autofluorescence 405/460 nm; series mostly up to 91.3 µM", "how_it_was_run": "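Triamterene serves as the blue fluorophore standard. Compound signal at 405/460 nm is read in HEK293 wells (2,000 cells, 10% dialyzed FBS) after overnight treatment at 37C.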"}
{"compound": "CCc1ccc(C)cc1", "Potency": "inactive"}
{"compound": "Cc1ccc(Cl)cc1N", "Potency": "inactive"}
{"compound": "Cc1ccc(NC(=O)N(C)C)cc1NC(=O)N(C)C", "Potency": "inactive"}
{"compound": "CC(C)(C)S", "Potency": "inactive"}
{"compound": "O=P(O)(O)Oc1ccccc1", "Potency": "inactive"}
{"compound": "COc1ccc(-c2cc(C(F)F)nn2-c2ccc(S(N)(=O)=O)cc2)cc1F", "Potency": "inactive"}
{"compound": "CCO[Si](C)(CCCOCC1CO1)OCC", "note": "(stereo not drawn)", "Potency": "inactive"}
{"compound": "CNS(=O)(=O)c1cc(C(=O)N2CCC(CCN3C4CCC3CC(n3c(C)nc5ccccc53)C4)(c3cccc(F)c3)CC2)c(Cl)cc1F", "note": "(stereo not drawn)", "Potency": "inactive"}
{"compound": "Cc1c[nH]c2ccccc12", "Potency": "inactive"}
{"compound": "O=C1OC[C@H](Cc2cccc(O)c2)[C@H]1Cc1cccc(O)c1", "Potency": "inactive"}
{"compound": "Nc1nc(-c2ccc([N+](=O)[O-])cc2)cs1", "Potency": "inactive"}
{"compound": "COC(OC)OC", "Potency": "inactive"}
{"compound": "CC(C)COC(=O)COc1cc(Cl)c(Cl)cc1Cl", "Potency": "inactive"}
{"compound": "Cc1ccc(N(CCO)CCO)cc1", "Potency": "inactive"}
{"compound": "Nc1nc2ccc(OC(F)(F)F)cc2s1", "Potency": "inactive"}
{"compound": "C[C@@H]1C[C@H]2[C@@H]3CCC4=CC(=O)C=C[C@]4(C)[C@@]3(F)[C@@H](O)C[C@]2(C)[C@@]1(O)C(=O)COP(=O)(O)O", "Potency": "inactive"}
{"compound": "COC(=O)c1sccc1S(N)(=O)=O", "Potency": "inactive"}
{"compound": "COC(=O)CC(C(C)=O)C(=O)OC", "note": "(stereo not drawn)", "Potency": "inactive"}
{"compound": "Cc1c(C2(c3cc(Br)c(O)c(Br)c3C)OS(=O)(=O)c3ccccc32)cc(Br)c(O)c1Br", "Potency": "inactive"}
{"compound": "SCCc1cnccn1", "Potency": "inactive"}
{"compound": "CN(C)CC/C=C1\\c2ccccc2Sc2ccc(Cl)cc21", "Potency": "inactive"}
{"compound": "CC(=O)OCC(C)C", "Potency": "inactive"}
{"compound": "O=[N+]([O-])C1(Br)COCOC1", "Potency": "inactive"}
{"compound": "CSSc1ccoc1C", "Potency": "inactive"}
{"compound": "CCOC(=O)C(C)O", "note": "(stereo not drawn)", "Potency": "inactive"}
{"compound": "O=C(O)CCC(=O)c1ccc(-c2ccccc2)cc1", "fluorescence, % of triamterene": "-0.239% [at 18.6 µM] (inactive)"}
{"compound": "CNc1c2c(nn1C)CCCC2", "Potency": "inactive"}
{"compound": "CCN(Cc1cccc(S(=O)(=O)O)c1)c1ccc(C(=C2C=CC(=[N+](CC)Cc3cccc(S(=O)(=O)O)c3)C=C2)c2ccccc2S(=O)(=O)[O-])cc1", "Potency": "inactive"}
{"compound": "Nc1ccn([C@H]2CS[C@@H](CO)O2)c(=O)n1", "Potency": "inactive"}
{"compound": "C=CC(=O)O", "Potency": "inactive"}
{"compound": "CN=C(N)NC(=O)Nc1c(C)cccc1C", "Potency": "inactive"}
{"compound": "Cc1ccc2nc(N)[nH]c(=O)c2c1Sc1ccncc1", "Potency": "inactive"}
{"compound": "CCCCCCCC(=O)OCCCCCC", "Potency": "inactive"}
{"compound": "C[C@@H]1[C@H](O)[C@@H](C)/C=C/C=C\\C=C\\C=C\\C=C\\C=C\\C=C\\[C@H](O[C@@H]2O[C@H](C)[C@@H](O)[C@H](N)[C@@H]2O)C[C@@H]2O[C@](O)(C[C@@H](O)C[C@@H](O)[C@H](O)CC[C@@H](O)C[C@@H](O)CC(=O)O[C@H]1C)C[C@H](O)[C@H]2C(=O)O", "note": "(stereo in doubt)", "Potency": "inactive"}
{"compound": "COc1ccc(-n2nc(C(F)F)cc2-c2ccc(S(C)=O)cc2)cc1", "note": "(stereo not drawn)", "Potency": "inactive"}
{"compound": "CCN(CC)CCOC(=O)C(c1ccccc1)c1ccccc1", "Potency": "inactive"}
{"compound": "O=c1[nH]c2cc(C(F)(F)F)c(N3CCOCC3)cc2n(CP(=O)(O)O)c1=O", "Potency": "inactive"}
